The record followed here is publication PMC7862700, “An all-to-all approach to the identification of sequence-specific readers for epigenetic DNA modifications on cytosine”.

Test in all cases: DAPPL (digital affinity profiling via proximity ligation, sequencing); 10 mM Tris-HCl pH 7.5, 50 mM NaCl, 1 mM DTT, 4% glycerol, room temperature, 30 min; GST-TFs on glutathione beads, 16-mer random dsDNA library, 0.1% formaldehyde crosslink after washing; high values mean tight binding
Holding throughout (conditions): protein: recombinant; tags: N-terminal GST; dsDNA, one strand shown

The target in one experiment is T1, ELK1 (Homo sapiens, UniProt P19419 1-428).
T1 sequence: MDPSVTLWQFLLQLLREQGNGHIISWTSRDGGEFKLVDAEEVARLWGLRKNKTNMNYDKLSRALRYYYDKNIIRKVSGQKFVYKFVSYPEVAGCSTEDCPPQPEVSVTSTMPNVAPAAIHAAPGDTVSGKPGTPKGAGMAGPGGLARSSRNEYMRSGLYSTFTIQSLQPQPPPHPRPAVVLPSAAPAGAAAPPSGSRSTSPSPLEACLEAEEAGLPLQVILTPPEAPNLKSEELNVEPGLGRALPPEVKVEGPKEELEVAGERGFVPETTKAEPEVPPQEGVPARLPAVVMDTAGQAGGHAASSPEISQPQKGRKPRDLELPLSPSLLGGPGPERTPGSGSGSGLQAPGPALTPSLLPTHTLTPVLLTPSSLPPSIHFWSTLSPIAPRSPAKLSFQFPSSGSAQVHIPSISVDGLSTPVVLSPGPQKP
In a few lines: (§1)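 Each value of binding signal is a hexamer's read frequency for a factor divided by the same hexamer's frequency in the tag-only sample. Barcoded, bead-captured GST fusions of human transcription factors made in yeast were pooled with that sample and incubated with 200 nmole of a random double-stranded 16-mer DNA library in Tris/NaCl/DTT/glycerol buffer at room temperature for 30 min. Washing, 0.1% formaldehyde crosslinking, proximity ligation, PCR and Illumina NextSeq500 sequencing followed.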

In a further experiment the target is T2, GABPA (Homo sapiens, UniProt Q06546 1-454).
T2 sequence: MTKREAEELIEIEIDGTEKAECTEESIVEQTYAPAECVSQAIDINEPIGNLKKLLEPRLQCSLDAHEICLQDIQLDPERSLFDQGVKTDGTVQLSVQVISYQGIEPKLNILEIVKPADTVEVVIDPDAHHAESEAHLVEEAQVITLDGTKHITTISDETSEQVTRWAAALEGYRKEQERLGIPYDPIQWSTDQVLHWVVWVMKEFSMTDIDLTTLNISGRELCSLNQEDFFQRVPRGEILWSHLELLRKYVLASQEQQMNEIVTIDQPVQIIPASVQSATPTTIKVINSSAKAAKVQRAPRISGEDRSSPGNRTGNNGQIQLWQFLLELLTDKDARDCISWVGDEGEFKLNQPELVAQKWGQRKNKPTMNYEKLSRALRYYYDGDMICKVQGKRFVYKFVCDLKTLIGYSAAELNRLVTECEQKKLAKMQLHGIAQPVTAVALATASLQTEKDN
The gist of the method:
as §1

The target in the next experiment is T3, ERG (Homo sapiens, UniProt P11308 1-479).
T3 sequence: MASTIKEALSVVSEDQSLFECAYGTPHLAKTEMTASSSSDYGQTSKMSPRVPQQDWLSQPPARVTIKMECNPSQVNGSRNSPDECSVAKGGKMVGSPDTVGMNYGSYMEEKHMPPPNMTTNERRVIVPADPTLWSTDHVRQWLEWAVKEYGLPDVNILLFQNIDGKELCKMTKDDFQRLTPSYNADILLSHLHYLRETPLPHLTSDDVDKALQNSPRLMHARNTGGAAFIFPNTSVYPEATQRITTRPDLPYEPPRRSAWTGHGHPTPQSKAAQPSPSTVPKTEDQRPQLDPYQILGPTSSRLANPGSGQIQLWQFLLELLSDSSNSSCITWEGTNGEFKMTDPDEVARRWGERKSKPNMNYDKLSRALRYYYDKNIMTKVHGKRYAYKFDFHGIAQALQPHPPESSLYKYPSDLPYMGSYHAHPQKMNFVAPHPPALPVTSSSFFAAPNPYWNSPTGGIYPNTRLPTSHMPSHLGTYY
In a few lines: as §1

The target of a further experiment is ELF1 (Homo sapiens, UniProt P32519 1-619). In a few lines:
as §1

The next experiment concerns the target SPI1 (Homo sapiens, UniProt P17947 1-270). In a few lines: as §1
A further experiment concerns the target T4, SPIC (Homo sapiens, UniProt Q8N5J4 1-248).
T4 sequence: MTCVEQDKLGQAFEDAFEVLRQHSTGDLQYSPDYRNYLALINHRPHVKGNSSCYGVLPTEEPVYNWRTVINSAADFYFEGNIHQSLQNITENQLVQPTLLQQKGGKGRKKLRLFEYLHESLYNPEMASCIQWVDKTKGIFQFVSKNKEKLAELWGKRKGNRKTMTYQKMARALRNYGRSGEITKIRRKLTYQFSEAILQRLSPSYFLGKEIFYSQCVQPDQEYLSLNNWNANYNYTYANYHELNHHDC
In a few lines:
as §1

In another experiment the target is T5, ELK4 (Homo sapiens, UniProt P28324-2 1-405).
T5 sequence: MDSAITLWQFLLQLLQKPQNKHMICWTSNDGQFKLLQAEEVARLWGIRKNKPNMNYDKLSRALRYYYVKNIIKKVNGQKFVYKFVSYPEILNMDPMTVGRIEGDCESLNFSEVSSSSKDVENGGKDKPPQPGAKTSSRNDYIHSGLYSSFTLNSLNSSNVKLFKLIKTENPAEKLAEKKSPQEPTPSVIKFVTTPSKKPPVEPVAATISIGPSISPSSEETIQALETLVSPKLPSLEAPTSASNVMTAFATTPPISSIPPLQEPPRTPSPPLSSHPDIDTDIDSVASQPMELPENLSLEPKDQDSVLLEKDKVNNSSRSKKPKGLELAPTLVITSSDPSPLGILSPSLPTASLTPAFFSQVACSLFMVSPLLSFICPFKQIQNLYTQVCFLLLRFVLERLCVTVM
The gist of the method:
as §1

A further experiment deals with T6, ERF (Homo sapiens, UniProt P50548 1-548).
T6 sequence: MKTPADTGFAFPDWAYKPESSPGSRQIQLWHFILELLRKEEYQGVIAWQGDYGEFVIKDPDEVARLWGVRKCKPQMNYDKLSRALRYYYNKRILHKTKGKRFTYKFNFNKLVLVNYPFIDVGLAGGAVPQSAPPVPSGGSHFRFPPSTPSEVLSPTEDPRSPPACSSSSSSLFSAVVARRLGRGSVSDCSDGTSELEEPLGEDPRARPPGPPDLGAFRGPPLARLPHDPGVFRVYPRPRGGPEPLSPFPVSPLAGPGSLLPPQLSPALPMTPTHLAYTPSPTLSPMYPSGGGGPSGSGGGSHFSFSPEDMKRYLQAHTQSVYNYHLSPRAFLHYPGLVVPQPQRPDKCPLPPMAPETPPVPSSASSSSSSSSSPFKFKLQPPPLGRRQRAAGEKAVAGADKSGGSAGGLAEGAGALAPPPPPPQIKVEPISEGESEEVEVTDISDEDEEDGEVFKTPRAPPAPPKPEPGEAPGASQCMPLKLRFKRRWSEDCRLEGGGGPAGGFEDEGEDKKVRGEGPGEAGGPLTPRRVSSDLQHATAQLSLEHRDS
In a few lines:
as §1

The target in a further experiment is T7, ETV3L (Homo sapiens, UniProt Q6ZN32 1-361).
T7 sequence: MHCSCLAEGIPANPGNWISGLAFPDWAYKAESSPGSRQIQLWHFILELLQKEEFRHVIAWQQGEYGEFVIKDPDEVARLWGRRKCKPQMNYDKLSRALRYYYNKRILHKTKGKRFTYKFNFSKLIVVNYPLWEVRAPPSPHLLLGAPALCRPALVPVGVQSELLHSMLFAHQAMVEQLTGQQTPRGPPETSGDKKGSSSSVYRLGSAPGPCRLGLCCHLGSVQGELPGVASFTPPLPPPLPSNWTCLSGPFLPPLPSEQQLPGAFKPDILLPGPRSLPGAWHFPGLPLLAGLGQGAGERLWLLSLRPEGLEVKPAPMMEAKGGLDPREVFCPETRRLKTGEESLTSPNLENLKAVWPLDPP
In a few lines:
as §1

For another experiment, the target named is T8, ETS2 (Homo sapiens, UniProt P15036 1-469).
T8 sequence: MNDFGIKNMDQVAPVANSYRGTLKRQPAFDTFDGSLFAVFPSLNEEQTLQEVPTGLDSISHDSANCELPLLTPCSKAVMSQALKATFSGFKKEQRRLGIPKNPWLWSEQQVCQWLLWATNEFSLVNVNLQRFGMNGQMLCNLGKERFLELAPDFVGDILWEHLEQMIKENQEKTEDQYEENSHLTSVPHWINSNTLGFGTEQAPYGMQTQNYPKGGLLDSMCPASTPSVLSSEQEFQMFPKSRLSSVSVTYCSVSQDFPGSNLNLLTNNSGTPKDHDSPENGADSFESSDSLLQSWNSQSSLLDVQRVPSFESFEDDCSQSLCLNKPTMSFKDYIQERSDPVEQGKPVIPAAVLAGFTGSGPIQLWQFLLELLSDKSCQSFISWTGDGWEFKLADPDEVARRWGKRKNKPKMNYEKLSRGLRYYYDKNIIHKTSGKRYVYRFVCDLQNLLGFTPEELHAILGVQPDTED
In a few lines: as §1

The target in a further experiment is T9, ETV3 (Homo sapiens, UniProt P41162-2 1-143).
T9 sequence: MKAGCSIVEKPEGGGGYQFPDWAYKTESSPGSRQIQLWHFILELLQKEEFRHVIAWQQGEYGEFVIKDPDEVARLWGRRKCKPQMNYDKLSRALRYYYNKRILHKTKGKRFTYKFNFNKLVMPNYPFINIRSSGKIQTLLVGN
In a few lines: as §1

Another experiment addresses ETV6 (Homo sapiens, UniProt P41212 1-452). In a few lines:
as §1

Another experiment concerns the target ELF4 (Homo sapiens, UniProt Q99607 1-663). In a few lines: as §1
A further experiment concerns the target T10, ETV7 (Homo sapiens, UniProt Q9Y603 1-341).
T10 sequence: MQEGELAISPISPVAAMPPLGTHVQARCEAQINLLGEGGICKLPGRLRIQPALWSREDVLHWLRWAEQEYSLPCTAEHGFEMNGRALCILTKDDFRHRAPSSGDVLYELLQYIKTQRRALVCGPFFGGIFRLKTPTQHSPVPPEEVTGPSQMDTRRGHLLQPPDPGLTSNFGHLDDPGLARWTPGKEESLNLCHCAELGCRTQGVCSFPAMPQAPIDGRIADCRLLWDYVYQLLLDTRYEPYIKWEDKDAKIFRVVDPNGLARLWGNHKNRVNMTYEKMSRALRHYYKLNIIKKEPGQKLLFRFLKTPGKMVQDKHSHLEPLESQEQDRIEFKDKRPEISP
The gist of the method: as §1

A further experiment addresses T11, ELF3 (Homo sapiens, UniProt P78545 1-371).
T11 sequence: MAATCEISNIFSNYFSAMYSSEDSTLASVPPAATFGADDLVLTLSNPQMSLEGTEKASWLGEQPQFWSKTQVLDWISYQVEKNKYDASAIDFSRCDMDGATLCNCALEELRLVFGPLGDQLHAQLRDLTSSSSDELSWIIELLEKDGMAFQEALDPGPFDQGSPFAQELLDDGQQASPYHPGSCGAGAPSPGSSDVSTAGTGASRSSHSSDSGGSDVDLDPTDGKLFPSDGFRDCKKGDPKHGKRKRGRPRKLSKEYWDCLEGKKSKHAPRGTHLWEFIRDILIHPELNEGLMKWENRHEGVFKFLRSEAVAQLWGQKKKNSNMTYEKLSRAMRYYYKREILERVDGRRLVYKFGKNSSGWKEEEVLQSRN
The gist of the method: as §1

The target of a further experiment is ETV1 (Homo sapiens, UniProt P50549 1-477). In a few lines: as §1
Chain of ETV1 (P50549 whole entry): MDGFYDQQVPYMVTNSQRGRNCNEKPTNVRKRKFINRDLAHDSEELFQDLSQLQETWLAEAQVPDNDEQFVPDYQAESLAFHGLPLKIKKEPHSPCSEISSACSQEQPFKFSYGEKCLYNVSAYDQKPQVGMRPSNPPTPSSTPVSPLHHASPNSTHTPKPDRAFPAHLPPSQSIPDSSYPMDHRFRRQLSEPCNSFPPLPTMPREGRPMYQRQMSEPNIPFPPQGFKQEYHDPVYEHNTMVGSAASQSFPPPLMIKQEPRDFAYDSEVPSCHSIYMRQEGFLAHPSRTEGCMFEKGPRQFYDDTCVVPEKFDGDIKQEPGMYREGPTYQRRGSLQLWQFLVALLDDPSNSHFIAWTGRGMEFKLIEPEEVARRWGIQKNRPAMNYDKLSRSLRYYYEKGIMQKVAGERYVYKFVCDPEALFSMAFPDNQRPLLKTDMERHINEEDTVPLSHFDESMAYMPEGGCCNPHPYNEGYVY

Chain of ETV6 (P41212 whole entry): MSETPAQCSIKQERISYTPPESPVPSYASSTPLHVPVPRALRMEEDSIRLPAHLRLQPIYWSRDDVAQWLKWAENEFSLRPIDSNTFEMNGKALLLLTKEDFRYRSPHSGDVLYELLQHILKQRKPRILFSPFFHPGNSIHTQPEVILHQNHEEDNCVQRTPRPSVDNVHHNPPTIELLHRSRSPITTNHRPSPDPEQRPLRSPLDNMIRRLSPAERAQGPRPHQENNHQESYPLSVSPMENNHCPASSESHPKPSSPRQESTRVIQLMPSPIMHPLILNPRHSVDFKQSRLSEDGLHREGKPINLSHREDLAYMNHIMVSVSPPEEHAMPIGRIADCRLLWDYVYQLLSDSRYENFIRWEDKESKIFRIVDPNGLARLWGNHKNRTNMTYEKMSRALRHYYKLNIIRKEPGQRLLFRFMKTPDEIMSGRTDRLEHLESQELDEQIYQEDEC
Chain of ELF1 (P32519 whole entry): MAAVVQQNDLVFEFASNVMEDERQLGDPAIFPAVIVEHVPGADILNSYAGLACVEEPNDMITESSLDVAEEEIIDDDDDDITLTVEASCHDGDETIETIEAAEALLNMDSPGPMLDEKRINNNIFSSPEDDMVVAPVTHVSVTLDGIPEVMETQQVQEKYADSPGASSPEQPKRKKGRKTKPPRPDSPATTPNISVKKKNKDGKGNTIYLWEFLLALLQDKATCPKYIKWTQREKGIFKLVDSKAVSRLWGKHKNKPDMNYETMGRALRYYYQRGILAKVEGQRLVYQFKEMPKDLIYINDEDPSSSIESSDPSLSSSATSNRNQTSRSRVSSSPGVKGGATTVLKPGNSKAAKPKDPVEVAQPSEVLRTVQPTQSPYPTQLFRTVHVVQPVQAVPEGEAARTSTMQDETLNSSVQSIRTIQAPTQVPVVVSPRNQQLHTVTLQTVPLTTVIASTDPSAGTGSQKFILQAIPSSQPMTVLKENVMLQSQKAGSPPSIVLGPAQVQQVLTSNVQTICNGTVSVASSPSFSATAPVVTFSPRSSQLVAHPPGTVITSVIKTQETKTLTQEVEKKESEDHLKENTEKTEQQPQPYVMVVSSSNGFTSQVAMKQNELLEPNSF
Chain of ELF4 (Q99607 whole entry): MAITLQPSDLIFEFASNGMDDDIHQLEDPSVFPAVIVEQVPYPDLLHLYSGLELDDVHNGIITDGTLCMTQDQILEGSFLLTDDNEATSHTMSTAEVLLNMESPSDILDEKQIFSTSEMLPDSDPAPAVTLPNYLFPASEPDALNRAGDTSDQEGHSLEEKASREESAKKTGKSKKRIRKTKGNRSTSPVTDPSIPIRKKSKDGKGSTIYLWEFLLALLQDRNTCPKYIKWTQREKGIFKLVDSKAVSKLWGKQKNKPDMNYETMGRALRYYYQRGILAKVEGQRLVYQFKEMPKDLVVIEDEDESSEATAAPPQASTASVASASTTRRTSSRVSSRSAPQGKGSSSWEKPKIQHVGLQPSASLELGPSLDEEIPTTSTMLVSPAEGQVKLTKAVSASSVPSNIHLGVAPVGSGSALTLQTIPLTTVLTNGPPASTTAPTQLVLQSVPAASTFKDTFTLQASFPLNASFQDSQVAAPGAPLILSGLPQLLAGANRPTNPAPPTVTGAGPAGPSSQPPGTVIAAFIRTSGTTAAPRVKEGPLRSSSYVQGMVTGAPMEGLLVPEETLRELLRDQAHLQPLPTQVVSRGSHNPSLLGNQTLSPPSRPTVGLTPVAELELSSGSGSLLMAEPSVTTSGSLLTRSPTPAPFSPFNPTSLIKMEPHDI

With AGTCTC, the binding signal with ELK1 was 1.02 fold enrichment (6-mer frequency, TF over GST control); with GABPA, 1.01 fold enrichment (6-mer frequency, TF over GST control); with ERG, 1.06 fold enrichment (6-mer frequency, TF over GST control); with ELF1, 1.05 fold enrichment (6-mer frequency, TF over GST control); with SPI1 it was 1.07 fold enrichment (6-mer frequency, TF over GST control); with SPIC, 1.1 fold enrichment (6-mer frequency, TF over GST control). Also, the binding signal with ELK4 is 1.05 fold enrichment (6-mer frequency, TF over GST control); with ERF, 1.04 fold enrichment (6-mer frequency, TF over GST control); with ETV3L it was 1.06 fold enrichment (6-mer frequency, TF over GST control); with ETS2, 1.05 fold enrichment (6-mer frequency, TF over GST control); with ETV3, 1.09 fold enrichment (6-mer frequency, TF over GST control); in the experiment with ETV6, 1.04 fold enrichment (6-mer frequency, TF over GST control).
Turning to TGAAGA, the binding signal with SPIC was 1.01 fold enrichment (6-mer frequency, TF over GST control); with ELF4, 1.01 fold enrichment (6-mer frequency, TF over GST control); in the experiment with ELK4 it was 1.02 fold enrichment (6-mer frequency, TF over GST control); with ERF it was 1.09 fold enrichment (6-mer frequency, TF over GST control); with ETV7 it was 1.04 fold enrichment (6-mer frequency, TF over GST control).
Consider TAAGGG, for which the binding signal with SPIC was 1.18 fold enrichment (6-mer frequency, TF over GST control); with ELK4, 1.1 fold enrichment (6-mer frequency, TF over GST control); with ELF3 it was 1.09 fold enrichment (6-mer frequency, TF over GST control); with ETV1, 1.05 fold enrichment (6-mer frequency, TF over GST control); with ERF, 1.01 fold enrichment (6-mer frequency, TF over GST control); with ETS2, 1 fold enrichment (6-mer frequency, TF over GST control). The binding signal in the experiment with ETV6 was 1.01 fold enrichment (6-mer frequency, TF over GST control).
For the sequence GCCCGA, the binding signal is 1.01 fold enrichment (6-mer frequency, TF over GST control) in the experiment with ELK1; 1.02 fold enrichment (6-mer frequency, TF over GST control) with GABPA; 1.01 fold enrichment (6-mer frequency, TF over GST control) with ERG; 1.14 fold enrichment (6-mer frequency, TF over GST control) in the experiment with ELF1; 1.01 fold enrichment (6-mer frequency, TF over GST control) in the experiment with SPI1; 1.11 fold enrichment (6-mer frequency, TF over GST control) with SPIC. The binding signal in the experiment with ELF4 is 1.02 fold enrichment (6-mer frequency, TF over GST control); in the experiment with ELK4, 1.1 fold enrichment (6-mer frequency, TF over GST control); in the experiment with ELF3, 1.21 fold enrichment (6-mer frequency, TF over GST control); with ERF, 1.05 fold enrichment (6-mer frequency, TF over GST control); in the experiment with ETV3L, 1.01 fold enrichment (6-mer frequency, TF over GST control); with ETS2, 1.08 fold enrichment (6-mer frequency, TF over GST control). Moreover, the binding signal was 1.04 fold enrichment (6-mer frequency, TF over GST control) in the experiment with ETV3 and 1.07 fold enrichment (6-mer frequency, TF over GST control) with ETV6.
